Over roughly 18,000 sequences, “TetR repression strength (sort-seq, GFP reporter)” has its median near 0.23; the highest 2% begin near 0.68. The list comes from a sample in which the highest values are over-represented; it also holds similar and randomly drawn sequences.
Molecular target: TetR (class B, Tn10) (UniProt P04483)
Assay: TetR repression strength (sort-seq, GFP reporter) (relative to tetO2 = 1); higher = stronger repression
Conditions: E. coli
In short: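 Three independent transformations of E. coli SIG10-MAX were made with a low-copy plasmid library randomizing eight operator positions between a constitutive promoter and sfGFP, with constitutive TetR. Following 5 h at 37 °C in LB plus 50 µg/mL chloramphenicol, 10^6 cells went through FACS into 13 fluorescence bins, and each bin was sequenced by Illumina. Repression strength was defined as the top bin index plus one minus the read-weighted mean bin, divided by the unaltered operator's value. Averages included only members reaching ≥30 reads in all replicates with a CV ≤0.5.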

Sequence of TetR (class B, Tn10) (P04483 whole entry): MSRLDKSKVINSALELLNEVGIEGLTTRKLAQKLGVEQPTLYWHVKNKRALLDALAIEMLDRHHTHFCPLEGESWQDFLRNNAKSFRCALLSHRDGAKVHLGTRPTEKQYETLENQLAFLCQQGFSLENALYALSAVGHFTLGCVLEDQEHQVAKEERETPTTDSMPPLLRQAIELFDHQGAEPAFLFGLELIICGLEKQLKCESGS

Point of comparison: TCCCCAATAGTTAGGGAGA, TetR repression strength 0.699. Against it:
- TCCCGTTGAGTATTTGAGA — lower, 0.329
- TCCCGTTGAGTGTTTGAGA — lower, 0.13
- TCCCGTTTAGTATTTGAGA — higher, 0.713
- TCCCGAGGAGTGTTCGAGA — lower, 0.224
- TCCCGTTTAGTAGTTGAGA — lower, 0.028
- TCCCGTTAAGTTTCTGAGA — lower, 0.302
- TCCCGTTGAGTGTTGGAGA — higher, 1.1
- TCCCGTGGAGTGTTGGAGA — lower, 0.325
- TCCCGTCGAGTGTTCGAGA — lower, 0.218
- TCCCGTAAAGTGGTGGAGA — lower, 0.228
- TCCCTCGAAGTGCTTGAGA — lower, 0.406
- TCCCGAAGAGTGTTGGAGA — lower, 0.268
- TCCCGTCAAGTACGCGAGA — lower, 0.196
- TCCCCATGAGTAATTGAGA — lower, 0.334
- TCCCGCGTAGTTACCGAGA — lower, 0.161
- TCCCTCGGAGTGTGCGAGA — lower, 0.09
- TCCCTTTGAGTATGGGAGA — lower, 0.0551
- TCCCTCGAAGTAGAAGAGA — lower, 0.297
- TCCCGGGGAGTGTCCGAGA — lower, 0.125
- TCCCGTGGAGTGTCCGAGA — higher, 0.821
- TCCCGTGGAGTGGCCGAGA — lower, 0.159
- TCCCTACAAGTGTTTGAGA — lower, 0.295
- TCCCGGACAGTTGGTGAGA — lower, 0.421
- TCCCAGACAGTCATTGAGA — lower, 0.375
- TCCCGGGCAGTCCGCGAGA — lower, 0.163
- TCCCAATGAGTGGGCGAGA — lower, 0.238
- TCCCCAACAGTTAGGGAGA — lower, 0.218
- TCCCGCTAAGTTAGGGAGA — lower, 0.286
- TCCCGCGGAGTTAGGGAGA — lower, 0.207
- TCCCGCTGAGTTACGGAGA — lower, 0.652
- TCCCGCTGAGTTAGGGAGA — higher, 0.929
- TCCCGCTTAGTTAGGGAGA — higher, 1.02
- TCCCGCTTAGTGAGGGAGA — lower, 0.419
- TCCCCCATAGTTAGGGAGA — lower, 0
- TCCCGCTTAGTTACGGAGA — higher, 1.2
- TCCCGCTGAGTTAGAGAGA — lower, 0.0464
- TCCCGGTTAGTTACGGAGA — lower, 0.211
- TCCCTTTGAGTGGACGAGA — lower, 0.246
- TCCCCATTAGTGGAGGAGA — lower, 0.275
- TCCCCGGCAGTATGTGAGA — lower, 0.189
- TCCCGGAAAGTCTAGGAGA — lower, 0.216
- TCCCTTTAAGTCGACGAGA — lower, 0.285
- TCCCTTTTAGTGTGGGAGA — lower, 0.317
- TCCCGTTAAGTCTTGGAGA — lower, 0.302
- TCCCGGCTAGTCACTGAGA — lower, 0.256
- TCCCGAGTAGTCACTGAGA — lower, 0.231
- TCCCGCCTAGTCACTGAGA — lower, 0.682
- TCCCGGCTAGTAGTTGAGA — lower, 0.295
- TCCCGGTTAGTCGTTGAGA — lower, 0.225
- TCCCGGAGAGTCGTTGAGA — lower, 0.118
- TCCCGGCGAGTCGTTGAGA — higher, 0.801
- TCCCGTCGAGTCGTTGAGA — lower, 0.134
- TCCCGGCTAGTCGTTGAGA — higher, 0.89
- TCCCAATAAGTGTGCGAGA — lower, 0.242
- TCCCGTTTAGTCGCGGAGA — lower, 0.215
- TCCCAGTTAGTGGGTGAGA — lower, 0.172
- TCCCCTCGAGTGCCGGAGA — lower, 0.442
- TCCCTAAAAGTGGGAGAGA — lower, 0.203
- TCCCCAGGAGTGGTAGAGA — lower, 0.189
- TCCCTATGAGTGATAGAGA — higher, 0.765
- TCCCTATGAGTGCTAGAGA — lower, 0.452
- TCCCTGTGAGTGATAGAGA — lower, 0.456
- TCCCAAAGAGTGGTAGAGA — lower, 0.164
- TCCCAAGGAGTGGTAGAGA — higher, 1.18
- TCCCACCGAGTGAGAGAGA — lower, 0.43
- TCCCCAGGAGTGATAGAGA — lower, 0.339
- TCCCACCGAGTGATAGAGA — higher, 1.21
- TCCCAAGGAGTGATAGAGA — higher, 0.977
- TCCCACCGAGTGATCGAGA — lower, 0.405
- TCCCATGGAGTGATAGAGA — lower, 0.548
- TCCCGGATAGTGGGTGAGA — lower, 0.0875
- TCCCCGGCAGTCGCAGAGA — lower, 0.207
- TCCCGTGTAGTAAGGGAGA — lower, 0.307
- TCCCGCCGAGTAGGCGAGA — lower, 0.34
- TCCCACTGAGTGATAGAGA — lower, 0.551
- TCCCAATGAGTGATAGAGA — lower, 0.685
- TCCCAGTGAGTGATAGAGA — lower, 0.528
- TCCCTGTTAGTGGGGGAGA — higher, 0.737
- TCCCTGATAGTGGGGGAGA — lower, 0.0581
- TCCCTGTTAGTGGGAGAGA — lower, 0.189
- TCCCAAATAGTGGGAGAGA — lower, 0.214
- TCCCAAATAGTGGGGGAGA — higher, 1.1
- TCCCAAATAGTGTGGGAGA — lower, 0.459
- TCCCTGAAAGTCACGGAGA — lower, 0.337
- TCCCGGGGAGTTAGGGAGA — lower, 0.346
- TCCCCACAAGTGTCAGAGA — lower, 0.352
- TCCCCACAAGTATCAGAGA — higher, 0.752
- TCCCCACAAGTATCCGAGA — lower, 0.296
- TCCCCACCAGTGTCAGAGA — lower, 0.334
- TCCCCACCAGTATCAGAGA — lower, 0.697
- TCCCACCCAGTATCAGAGA — lower, 0.2
- TCCCGGTAAGTGATGGAGA — lower, 0.338
- TCCCGAGAAGTCCGAGAGA — lower, 0.474
- TCCCAGTAAGTCAGAGAGA — lower, 0.066
- TCCCGGAAAGTCTCGGAGA — lower, 0.107
- TCCCTAAGAGTTGGTGAGA — lower, 0.137
- TCCCTCGTAGTGGGTGAGA — higher, 0.815
- TCCCTGAGAGTTGGTGAGA — lower, 0.164
- TCCCAAGTAGTTGGTGAGA — higher, 0.774
- TCCCTCGGAGTGGGTGAGA — higher, 0.988
- TCCCTCTGAGTGGGTGAGA — lower, 0.195
- TCCCTCAGAGTTGGTGAGA — higher, 1.2
- TCCCCAGTAGTTGGTGAGA — lower, 0.114
- TCCCTAGTAGTTGGTGAGA — lower, 0.177
- TCCCTCGTAGTGAGTGAGA — lower, 0.507
- TCCCTCGGAGTGGGAGAGA — lower, 0.217
- TCCCTCATAGTGGGTGAGA — lower, 0.0921

Source: a collection of fitness landscapes (doi:10.1038/s41467-024-54723-y)
